Hits are enriched below; roughly 27% of the tested compounds scored in any of these assays.
CYP2C9 inh – blockers of cytochrome P450 2C9 activity – biochemical, luminescence, ADME assay, primary screen; P11712; CYP2C9 Supersomes, luciferin-H conversion; inhibition, % at 5 µM; actives 20% (n = 96,000);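 active means blocking of liver enzyme CYP2C9 beyond about 50% at 5 µM, limit read from the data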
CYP2C19 inhib – blockers of cytochrome P450 2C19 activity – biochemical, luminescence, ADME assay, primary screen | CYP2C19 Supersomes, luciferin-H EGE luminescence, 30 min | inhibition, % at 5 µM | actives 21% (n = 96,000) | P33261;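 active means CYP2C19 inhibition above a set limit at 5 µM in the primary screen, cut at about 50% in these data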;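 further: plate controls were negative control wells for no effect and 2.5 mM tranylcypromine positive control for full effect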
sEH inh – soluble epoxide hydrolase inhibitors, primary screen, biochemical, human sEH. Bifunctional epoxide hydrolase 2 (Homo sapiens), P34913. recombinant human sEH enzymatic activity assay. inhibition, % at 2 µM. actives 0.34% (n = 91,000); in the data active means inhibition above about 80%
Target sequence (P34913 whole entry, looked up): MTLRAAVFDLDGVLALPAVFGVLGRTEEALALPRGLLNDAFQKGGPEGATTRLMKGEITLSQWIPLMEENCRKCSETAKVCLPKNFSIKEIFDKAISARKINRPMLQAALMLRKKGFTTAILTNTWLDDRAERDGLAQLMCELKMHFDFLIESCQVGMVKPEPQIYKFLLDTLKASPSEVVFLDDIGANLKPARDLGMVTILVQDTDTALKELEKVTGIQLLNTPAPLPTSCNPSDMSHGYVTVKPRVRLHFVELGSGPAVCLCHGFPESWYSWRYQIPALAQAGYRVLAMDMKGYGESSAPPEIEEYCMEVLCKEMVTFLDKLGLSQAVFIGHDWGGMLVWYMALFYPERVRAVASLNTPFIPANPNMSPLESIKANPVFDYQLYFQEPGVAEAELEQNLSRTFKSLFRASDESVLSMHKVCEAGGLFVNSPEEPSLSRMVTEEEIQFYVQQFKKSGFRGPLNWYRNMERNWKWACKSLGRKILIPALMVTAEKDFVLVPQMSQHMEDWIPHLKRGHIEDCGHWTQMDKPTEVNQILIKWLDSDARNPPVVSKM
CYP2C9 act – human CYP2C9 activators, primary screen, biochemical, luminescence; recombinant CYP2C9, luciferin-H conversion; active compounds read high; factor 1 = untreated enzyme, 0 = blocked; AID 1024, 2008; actives 1.4% (n = 96,000); activation factor at 5 µM;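 active means activation factor of 2 or more for CYP2C9 at a 5 µM dose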;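 further: 0 = sulfaphenazole-blocked wells and 1 = vehicle-only wells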
sEH activator – soluble epoxide hydrolase activators, primary screen, biochemical, human sEH | purified human sEH enzymatic activity, activator screen | activation, % at 2 µM | actives 0.04% (n = 91,000) | AID 717, 2007; in the data active means activation above about 37%
CYP2C19 act – human CYP2C19 activators, primary screen, biochemical, luminescence. Cytochrome P450 2C19 (Homo sapiens), P33261. recombinant CYP2C19, luciferin-H EGE luminescence; active compounds read high; 0 = fully inhibited enzyme, 1 = untreated enzyme. activation factor at 5 µM. 96,000 tested, under 10 active;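 active means activation factor of at least 2 at 5 µM in the primary screen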;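 further: 0 = wells with 2.5 mM tranylcypromine and 1 = vehicle-only wells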
An asterisk follows results filed as active.

Screening O=C(CSC1=NCCS1)N1CCOCC1 returned CYP2C9 inh 30, CYP2C19 inhib 8, sEH inh 3, CYP2C9 act 0.7, sEH activator -1 and CYP2C19 act 0.9.
CN1CCN(Cn2cc(/C=C/C(=O)c3ccccc3)c3ccccc32)CC1 was read as CYP2C9 inh 96*, CYP2C19 inhib 81*, sEH inh 21, CYP2C9 act 0, sEH activator -20 and CYP2C19 act 0.2.
Screening Fc1ccc2c(c1)C1C=CCC1C(c1cc3c(cc1Br)OCO3)N2 (stereo not drawn) returned CYP2C9 inh 69*, CYP2C19 inhib 30, sEH inh 3, CYP2C9 act 0.3, sEH activator 0 and CYP2C19 act 0.7.
Screening O=S(=O)(c1ccccc1)N1CCN(c2nc3ccccc3s2)CC1 returned CYP2C9 inh -8, CYP2C19 inhib 12, sEH inh 4, CYP2C9 act 1.1, sEH activator -1 and CYP2C19 act 0.9.
`Cc1cc(-c2c(C)[nH]n(-c3ccc(Cl)cc3)c2=O)n[nH]1` gave CYP2C9 inh 55*, CYP2C19 inhib 31, sEH inh 4, CYP2C9 act 0.5, sEH activator -4 and CYP2C19 act 0.7.
Screening Cc1occc1C(=O)NNC(=S)Nc1cccc([N+](=O)[O-])c1 returned CYP2C9 inh 12, CYP2C19 inhib 24, sEH inh -21, CYP2C9 act 0.9, sEH activator 19 and CYP2C19 act 0.8.
For Cc1ccccc1C(=O)NC1CC(C)(C)NC(C)(C)C1 the results were sEH inh -1 and sEH activator 2.
`CCN(CC)CCCN1C(=O)C(=O)/C(=C(/O)c2ccc3c(c2)OCCO3)C1c1ccc(C)o1` (stereo not drawn) gave CYP2C9 inh -1, CYP2C19 inhib 4, CYP2C9 act 1 and CYP2C19 act 1.
CC(CC1C(C#N)=C(N)OC2=C1C(=O)CCC2)c1ccccc1 (stereo not drawn) was read as CYP2C9 inh 88*, CYP2C19 inhib 93*, sEH inh 8, CYP2C9 act 0.1, sEH activator -9 and CYP2C19 act 0.1.
`CCOC(=O)CSc1nc(C)cc(C)c1C#N` gave CYP2C9 inh -7, CYP2C19 inhib 2, sEH inh -3, CYP2C9 act 1.1, sEH activator 0 and CYP2C19 act 1.
`COc1ccc(-c2noc(CCC(=O)NCc3cccnc3)n2)cc1` gave CYP2C9 inh 74*, CYP2C19 inhib 50*, CYP2C9 act 0.3 and CYP2C19 act 0.5.
`O=C(Cn1c(=O)n(Cc2ccco2)c(=O)c2c3c(sc21)CCCCC3)Nc1ccccc1` gave CYP2C9 inh 43, CYP2C19 inhib 3, sEH inh 4, CYP2C9 act 0.6, sEH activator -5 and CYP2C19 act 1.
Screening COc1ccccc1NC(=O)c1cccc(NC(=O)c2ccco2)c1 returned CYP2C9 inh -176, CYP2C19 inhib 2, sEH inh 13, CYP2C9 act 2.8*, sEH activator -10 and CYP2C19 act 1.
For CCn1c(N2CCN(C(=S)NCC(C)C)CC2)nc2ccccc21 the results were CYP2C9 inh -6, CYP2C19 inhib 28, sEH inh 2, CYP2C9 act 1.1, sEH activator -2 and CYP2C19 act 0.7.
`CCOC(=O)N1CCN(CC(=O)c2c[nH]c3ccc(F)cc23)CC1` gave CYP2C9 inh 51*, CYP2C19 inhib 46, sEH inh -8, CYP2C9 act 0.5, sEH activator 4 and CYP2C19 act 0.5.
O=C(CCCn1c(SCC(=O)c2ccc(F)cc2)nc2ccccc2c1=O)NCc1ccccc1 was read as CYP2C9 inh 90*, CYP2C19 inhib 71*, sEH inh 17, CYP2C9 act 0.1, sEH activator -20 and CYP2C19 act 0.3.
`Cc1cc(C)nc(SCC(=O)Nc2ccc(S(=O)(=O)NC(C)(C)C)cc2)n1` gave CYP2C9 inh 58*, CYP2C19 inhib 13, sEH inh 10, CYP2C9 act 0.4, sEH activator -12 and CYP2C19 act 0.9.
For CC1(c2ccccc2)NC(=O)N(CC(=O)NC(=O)NCc2ccco2)C1=O (stereo not drawn) the results were CYP2C9 inh 11, CYP2C19 inhib 7, sEH inh -1, CYP2C9 act 0.9, sEH activator 5 and CYP2C19 act 0.9.
O=C(NC1CCCCC1)C1CN(S(=O)(=O)c2ccccc2)CCN1S(=O)(=O)c1ccccc1 (stereo not drawn) was read as CYP2C9 inh 16, CYP2C19 inhib 12, sEH inh 20, CYP2C9 act 0.8, sEH activator -19 and CYP2C19 act 0.9.
CN(C(=S)Nc1ccc(F)cc1)C1(c2ccccc2Cl)CCCCC1=O (stereo not drawn) was read as CYP2C9 inh 24, CYP2C19 inhib 83*, sEH inh -2, CYP2C9 act 0.8, sEH activator 0 and CYP2C19 act 0.2.
For COCCn1c(SCC(=O)N2CCCCC2)nc2ccccc2c1=O the results were CYP2C9 inh 22, CYP2C19 inhib 23, CYP2C9 act 0.8 and CYP2C19 act 0.8.
CCCOc1ccc(CC(=O)NCc2ccco2)cc1OC was read as CYP2C9 inh 43, CYP2C19 inhib 63*, sEH inh 2, CYP2C9 act 0.6, sEH activator 1 and CYP2C19 act 0.4.
For CCOc1cc(NC(=S)Nc2ccccc2OC)c(OCC)cc1NC(=O)c1ccccc1C the results were CYP2C9 inh 44, CYP2C19 inhib 21, sEH inh 2, CYP2C9 act 0.6, sEH activator 0 and CYP2C19 act 0.8.
`Cc1ccc(N2C(=O)c3ccccc3NC2C(C)Cc2ccc3c(c2)OCO3)cc1` (stereo not drawn) gave sEH inh 5 and sEH activator -5.
For O=c1cc(CN2CCN(c3ccccc3F)CC2)c2cc3c(cc2o1)CCCC3 the results were CYP2C9 inh 19, CYP2C19 inhib 16, sEH inh -6, CYP2C9 act 0.8, sEH activator 4 and CYP2C19 act 0.8.
For COn1c(SCc2cccc(Cl)c2)nc2ccccc2c1=O the results were CYP2C9 inh 25, CYP2C19 inhib 30, sEH inh 11, CYP2C9 act 0.8, sEH activator -9 and CYP2C19 act 0.7.
O=C(Cc1ncc(C(F)(F)F)cc1Cl)Nc1ccc(F)cc1 was read as CYP2C9 inh 10, CYP2C19 inhib 91*, sEH inh -30, CYP2C9 act 0.9, sEH activator 33 and CYP2C19 act 0.1.
Screening COc1ccc(/C=N/NC(=O)Nc2cccc3nsnc23)c(OC)c1 returned CYP2C9 inh 7, CYP2C19 inhib 0, sEH inh -21, CYP2C9 act 0.9, sEH activator 17 and CYP2C19 act 1.

From PubChem BioAssay
